Molecules are shown by their SMILES.

The test system of the assay is Pseudomonas aeruginosa PA14 wild type. Kind of assay: respiration area under curve with compound as sole nitrogen source, 24 h (OmniLog AUC (arbitrary units)); higher = more respiration / better utilisation as nitrogen source, active = 2000 or more. The method, then:
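Biolog Phenotype MicroArray plates PM6-PM8: each di/tripeptide is the sole nitrogen source (IF-0 medium with succinate/ferric citrate and dye mix A). Tetrazolium reduction was read in the OmniLog every 15 min for 24 h at 37°C and summarised as area under the respiration curve (arbitrary units). The paper counts values below 2000 as no respiration and above 8000 as solid respiration. Replicate datasets are averaged.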
On to `CSCCC(N)C(=O)NC(CCSC)C(=O)O` (stereo not given) (plate: PM7), for which the “respiration area under curve” value is 0 (inactive).

On to `NC(=O)CC[C@H](N)C(=O)N[C@@H](CCC(=O)O)C(=O)O` (plate: PM8), for which the “respiration area under curve” value is 9650 (active).

`CC[C@H](C)[C@H](N)C(=O)N[C@@H](Cc1ccc(O)cc1)C(=O)O` (plate: PM6): the “respiration area under curve” value is 2310 (active).

Turning to `NCC(=O)N[C@@H](CC(=O)O)C(=O)O` (plate: PM8), the “respiration area under curve” value was 5610 (active).

Turning to `CC[C@H](C)[C@H](NC(=O)[C@@H]1CCCN1)C(=O)O` (plate: PM8), the “respiration area under curve” value was 7540 (active).

In the case of `C[C@H](N)C(=O)N[C@@H](CCCN=C(N)N)C(=O)O` (plate: PM6), the “respiration area under curve” value was 10100 (active).

As for `C[C@H](NC(=O)[C@@H](N)CCCN=C(N)N)C(=O)O` (plate: PM6), the “respiration area under curve” value is 9790 (active).

As to `C[C@@H](O)[C@H](N)C(=O)N[C@@H](CO)C(=O)O` (plate: PM8), the “respiration area under curve” value is 7920 (active).

`C[C@@H](O)[C@H](NC(=O)CN)C(=O)O` (plate: PM6): the “respiration area under curve” value is 5430 (active).

Take `CC[C@H](C)[C@H](N)C(=O)N[C@@H](CCCN=C(N)N)C(=O)O` (plate: PM6): the “respiration area under curve” value is 9480 (active).

On to `NCC(=O)N[C@@H](CC(N)=O)C(=O)O` (plate: PM8), for which the “respiration area under curve” value is 14700 (active).

As to `CC[C@H](C)[C@H](NC(=O)[C@@H](N)CC(C)C)C(=O)O` (plate: PM6), the “respiration area under curve” value was 6260 (active).

For `NC(Cc1c[nH]c2ccccc12)C(=O)NC(Cc1ccccc1)C(=O)O` (stereo not given) (plate: PM7), the “respiration area under curve” value was 547 (inactive).

In the case of `C[C@H](N)C(=O)N[C@@H](C)C(=O)N[C@@H](C)C(=O)O` (plate: PM8), the “respiration area under curve” value was 10400 (active).

For the compound `O=C(O)[C@@H]1C[C@@H](O)CN1C(=O)[C@@H]1CCCN1` (plate: PM7), the “respiration area under curve” value was 0 (inactive).

`CC(C)C[C@H](N)C(=O)NCC(=O)NCC(=O)O` (plate: PM8): the “respiration area under curve” value is 10400 (active).

Take `CC(C)[C@H](NC(=O)[C@@H](N)Cc1ccccc1)C(=O)O` (plate: PM8): the “respiration area under curve” value was 6870 (active).

As for `CSCC[C@H](N)C(=O)N[C@H](C(=O)O)C(C)C` (plate: PM7), the “respiration area under curve” value was 4480 (active).

As to `NC(=O)CC[C@H](NC(=O)[C@@H](N)CC(=O)O)C(=O)O` (plate: PM8), the “respiration area under curve” value is 9700 (active).

Turning to `CC[C@H](C)[C@H](NC(=O)[C@H](C)N)C(=O)O` (plate: PM8), the “respiration area under curve” value is 9130 (active).

On to `O=C(O)[C@H](Cc1ccc(O)cc1)NC(=O)[C@@H]1CCCN1` (plate: PM7), for which the “respiration area under curve” value was 12200 (active).

Regarding `CC[C@H](C)[C@H](N)C(=O)N[C@H](C(=O)O)C(C)C` (plate: PM6), the “respiration area under curve” value was 6570 (active).

As for `CC[C@H](C)[C@H](NC(=O)CN)C(=O)O` (plate: PM8), the “respiration area under curve” value is 7100 (active).

Consider `CC(C)C[C@H](N)C(=O)N[C@H](C(=O)O)C(C)C` (plate: PM7), for which the “respiration area under curve” value is 9910 (active).

For `CC[C@H](C)[C@H](N)C(=O)N[C@H](C(=O)O)[C@@H](C)CC` (plate: PM6), the “respiration area under curve” value was 2030 (active).

Turning to `NCC(=O)N[C@H](CC(=O)O)C(=O)O` (plate: PM8), the “respiration area under curve” value was 0.2 (inactive).

For the compound `C[C@H](N)C(=O)N[C@@H](CCC(N)=O)C(=O)O` (plate: PM8), the “respiration area under curve” value is 11600 (active).

On to `NC(N)=NCCC[C@H](N)C(=O)N[C@@H](CCC(=O)O)C(=O)O` (plate: PM6), for which the “respiration area under curve” value was 9830 (active).

Turning to `CCC(C)C(N)C(=O)NC(CC(N)=O)C(=O)O` (stereo not given) (plate: PM8), the “respiration area under curve” value was 9360 (active).

As for `NC(N)=NCCC[C@H](N)C(=O)N[C@@H](CC(=O)O)C(=O)O` (plate: PM6), the “respiration area under curve” value is 9430 (active).

Turning to `CC(C)C[C@H](N)C(=O)N[C@@H](CO)C(=O)O` (plate: PM7), the “respiration area under curve” value was 13500 (active).

Regarding `C[C@H](N)C(=O)N[C@@H](CC(=O)O)C(=O)O` (plate: PM8), the “respiration area under curve” value is 10500 (active).

In the case of `N[C@@H](CC(=O)O)C(=O)N[C@@H](Cc1c[nH]c2ccccc12)C(=O)O` (plate: PM6), the “respiration area under curve” value is 2310 (active).

As for `CC[C@H](C)[C@H](N)C(=O)N[C@@H](C)C(=O)O` (plate: PM6), the “respiration area under curve” value was 5290 (active).

`N[C@@H](Cc1ccccc1)C(=O)N[C@@H](Cc1c[nH]c2ccccc12)C(=O)O` (plate: PM7): the “respiration area under curve” value is 524 (inactive).

`CC(C)[C@H](N)C(=O)N[C@@H](Cc1ccc(O)cc1)C(=O)O` (plate: PM7): the “respiration area under curve” value was 8020 (active).

Regarding `N[C@@H](Cc1ccccc1)C(=O)NCC(=O)O` (plate: PM7), the “respiration area under curve” value was 7630 (active).

Consider `CSCC[C@H](N)C(=O)N[C@@H](CC(C)C)C(=O)O` (plate: PM7), for which the “respiration area under curve” value was 2580 (active).

As to `CC[C@H](C)[C@H](N)C(=O)N[C@@H](CO)C(=O)O` (plate: PM6), the “respiration area under curve” value is 6110 (active).

Take `C[C@@H](O)[C@H](N)C(=O)N[C@@H](Cc1ccccc1)C(=O)O` (plate: PM8): the “respiration area under curve” value is 8640 (active).

The values are drawn from the supplement of paper PMC4206461.
